Experimental findings from PubChem BioAssay (EPA / NIEHS) are described below.

Read-out in assay [1]: C-C motif chemokine 2 (Homo sapiens) (UniProt P13500)
Description: BSK_KF3CT_MCP1: BioMAP Diversity Plus: KF3CT Assay for Monocyte Chemoattractant Protein 1 (MCP1/CCL2) Biomarker Activity (AID 2283073). Conditions: primary human keratinocytes with fibroblasts; actives raise or lower the signal. The method, boiled down: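 Human keratinocyte plus foreskin fibroblast primary co-culture exposed to chemical for 24 h. MCP-1 levels measured by ELISA. Bidirectional curve fitting relative to DMSO negative control as baseline.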

Read-out in assay [2]: Matrix Metallopeptidase 9 (MMP9), MMP9 (gene 4318)
Nature of the assay: BSK_KF3CT_MMP9: BioMAP Diversity Plus: KF3CT Assay for Matrix Metallopeptidase 9 (MMP9) Biomarker Activity (AID 2283074). Conditions: primary human keratinocytes with fibroblasts; actives raise or lower the signal. The essentials:
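MMP-9 quantified by ELISA after 24 h chemical treatment of primary human skin keratinocyte/fibroblast co-cultures; gain or loss fitted against DMSO, with parallel SRB staining (0.1% SRB, 560 nm) for overt cytotoxicity.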

Read-out in assay [3]: urokinase plasminogen activator (uPA), PLAU (gene 5328)
Nature of the assay: BSK_KF3CT_uPA: BioMAP Diversity Plus: KF3CT Assay for urokinase plasminogen activator (uPA) Biomarker Activity (AID 2283075). The settings on record: primary human keratinocytes with fibroblasts; actives raise or lower the signal. The essentials: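 ELISA read-out of uPA 24 h after dosing human skin keratinocytes co-cultured with foreskin fibroblasts. Signal change fitted both ways relative to DMSO; sulforhodamine B on parallel cultures marks overt cytotoxicity.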

Read-out in assay [4]: CD40, CD40 (gene 958)
Description: BSK_LPS_CD40: BioMAP Diversity Plus: LPS Assay for CD40 Biomarker Activity (AID 2283076). The settings on record: primary human HUVEC with PBMC; actives raise or lower the signal. The essentials: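 Primary human umbilical vein endothelial cells co-cultured with peripheral blood mononuclear cells, LPS-stimulated, were dosed with chemical and read 24 h later. CD40 levels were measured by ELISA and fitted bidirectionally against DMSO as negative control and baseline.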

Read-out in assay [5]: E-selectin (Homo sapiens) (UniProt P16581)
Nature of the assay: BSK_LPS_Eselectin: BioMAP Diversity Plus: LPS Assay for Eselectin Biomarker Activity (AID 2283077). Conditions: primary human HUVEC with PBMC; actives raise or lower the signal. The essentials:
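Human umbilical vein endothelial cells co-cultured with peripheral blood mononuclear cells under LPS stimulation; E-selectin measured by ELISA 24 h after chemical dosing. Activity fitted bidirectionally against DMSO as negative control and baseline.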

Read-out in assay [6]: Interleukin-8 (IL8), CXCL8 (gene 3576)
Nature of the assay: BSK_LPS_IL8: BioMAP Diversity Plus: LPS Assay for Interleukin-8 (IL8) Biomarker Activity (AID 2283078). Conditions: primary human HUVEC with PBMC; actives raise or lower the signal. The method, boiled down: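 Human umbilical vein endothelial cells co-cultured with PBMC were stimulated with LPS; IL-8 levels were measured by ELISA 24 h after chemical dosing. Activity was fitted bidirectionally against DMSO as negative control and baseline.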

Assay [7] in a line: BSK_LPS_SRB: Viability Assessment in the BioMAP Diversity Plus: LPS Assay (AID 2283079).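 Also: total protein by sulforhodamine B absorbance as a cytotoxicity measure; measured one day after compound addition; fitted in both directions against DMSO so loss or gain of signal counts.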 Conditions: primary human HUVEC with PBMC. The essentials: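 Human umbilical vein endothelial cells co-cultured with PBMC (LPS system) were dosed for 24 h. Total protein was stained with 0.1% sulforhodamine B after 10% TCA fixation, read at 560 nm, and fitted bidirectionally against DMSO baseline.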

Read-out in assay [8]: Interleukin-1 alpha (IL1a), IL1A (gene 3552)
Nature of the assay: BSK_LPS_IL1a: BioMAP Diversity Plus: LPS Assay for Interleukin-1 alpha (IL1a) Biomarker Activity (AID 2283080). The settings on record: primary human HUVEC with PBMC; actives raise or lower the signal. The essentials:
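Human umbilical vein endothelial cells co-cultured with peripheral blood mononuclear cells were LPS-stimulated and exposed to test chemicals for 24 h. IL-1 alpha was quantified by ELISA, with bidirectional curve fitting against DMSO as the negative control and baseline.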

Read-out in assay [9]: Monocyte Chemoattractant Protein-1 (MCP1), CCL2 (gene 6347)
Description: BSK_LPS_MCP1: BioMAP Diversity Plus: LPS Assay for Monocyte Chemoattractant Protein-1 (MCP1) Biomarker Activity (AID 2283081). Conditions: primary human HUVEC with PBMC; actives raise or lower the signal. The method, boiled down:
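HUVEC plus PBMC co-culture (human primary cells, LPS system) exposed to test chemical for 24 h; MCP-1 measured by ELISA. Bidirectional curve fitting against DMSO baseline; parallel SRB total-protein staining flags overt cytotoxicity.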

Assay [10] is described as follows: BSK_LPS_PGE2: BioMAP Diversity Plus: LPS Assay for Prostaglandin E2 (PGE2) Biomarker Activity (AID 2283082).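 As to AC50: secreted prostaglandin E2 measured by ELISA in LPS-stimulated co-culture.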 The settings on record: primary human HUVEC with PBMC; actives raise or lower the signal. The method, boiled down:
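ELISA read-out of PGE2 from human umbilical vein endothelial cells co-cultured with peripheral blood mononuclear cells under LPS, 24 h post-dose. Gain or loss of signal scored relative to DMSO baseline.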

Read-out in assay [11]: Macrophage colony-stimulating factor (MCSF), CSF1 (gene 1435)
Description: BSK_LPS_MCSF: BioMAP Diversity Plus: LPS Assay for Macrophage colony-stimulating factor (MCSF) Biomarker Activity (AID 2283083). Conditions: primary human HUVEC with PBMC; actives raise or lower the signal. The method, boiled down:
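Human umbilical vein endothelial cells co-cultured with peripheral blood mononuclear cells were exposed to compound for 24 h. M-CSF levels were measured by ELISA, and bidirectional curve fitting used DMSO as the negative control and baseline.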

Read-out in assay [12]: Tissue Factor, F3 (gene 2152)
Description: BSK_LPS_TissueFactor: BioMAP Diversity Plus: LPS Assay for Tissue Factor Biomarker Activity (AID 2283084). The settings on record: primary human HUVEC with PBMC; actives raise or lower the signal. The method, boiled down:
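Human umbilical vein endothelial cells co-cultured with peripheral blood mononuclear cells were dosed and stimulated with LPS. Cell-surface CD142 was quantified by ELISA at 24 h. Activity was fitted bidirectionally against DMSO baseline.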

Read-out in assay [13]: Vascular cell adhesion molecule 1 (VCAM1), VCAM1 (gene 7412)
Description: BSK_LPS_VCAM1: BioMAP Diversity Plus: LPS Assay for Vascular cell adhesion molecule 1 (VCAM1) Biomarker Activity (AID 2283086). Conditions: primary human HUVEC with PBMC; actives raise or lower the signal. The essentials:
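ELISA read-out of VCAM-1 at 24 h post-dosing in an LPS-driven HUVEC/PBMC primary human co-culture; gain or loss of signal fitted bidirectionally against DMSO baseline. Cytotoxicity tracked in parallel cultures by SRB total-protein staining.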

Read-out in another assay: CD38, CD38 (gene 952)
Description: BSK_SAg_CD38: BioMAP Diversity Plus: SAg Assay for CD38 Biomarker Activity (AID 2283087). Conditions: primary human HUVEC with PBMC; actives raise or lower the signal. The method, boiled down:
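Measures CD38 on a human endothelial/PBMC co-culture driven by SEB and TSST-1, 24 h after compound exposure, using ELISA with fluorescence detection; DMSO defines baseline for bidirectional curve fitting.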

Read-out in assay [14]: CD40, CD40 (gene 958)
Nature of the assay: BSK_SAg_CD40: BioMAP Diversity Plus: SAg Assay for CD40 Biomarker Activity (AID 2283088). The settings on record: primary human HUVEC with PBMC; actives raise or lower the signal. The essentials:
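Human umbilical vein endothelial cells co-cultured with PBMC; CD40 levels measured by ELISA with fluorescence read-out 24 h after chemical dosing. Gain or loss of signal fitted bidirectionally against DMSO baseline.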

Read-out in the next assay: CD69, CD69 (gene 969)
Description: BSK_SAg_CD69: BioMAP Diversity Plus: SAg Assay for CD69 Biomarker Activity (AID 2283089). The settings on record: primary human HUVEC with PBMC; actives raise or lower the signal. The method, boiled down:
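Primary human vascular co-culture (umbilical vein endothelium with peripheral blood mononuclear cells) exposed to test chemical for 24 h. CD69 levels quantified by fluorescence ELISA; DMSO served as negative control for bidirectional fitting.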

Read-out in assay [15]: Monocyte Chemoattractant Protein-1 (MCP1), CCL2 (gene 6347)
Nature of the assay: BSK_SAg_MCP1: BioMAP Diversity Plus: SAg Assay for Monocyte Chemoattractant Protein-1 (MCP1) Biomarker Activity (AID 2283090). Conditions: primary human HUVEC with PBMC; actives raise or lower the signal. The method, boiled down:
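Values derive from bidirectional fitting of ELISA-measured MCP1 against DMSO controls. Readings were taken 24 h after dosing human vascular endothelial cells co-cultured with peripheral blood mononuclear cells under superantigen stimulation.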

Read-out in assay [16]: E-selectin (Homo sapiens) (UniProt P16581)
Nature of the assay: BSK_SAg_Eselectin: BioMAP Diversity Plus: SAg Assay for Eselectin Biomarker Activity (AID 2283091). The settings on record: primary human HUVEC with PBMC; actives raise or lower the signal. The essentials:
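HUVEC co-cultured with PBMC, compound dosed then read at 24 h; E-selectin measured by ELISA. Activity fitted bidirectionally against DMSO as negative control and baseline.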

Read-out in assay [17]: Monokine induced gamma interferon (MIG), CXCL9 (gene 4283)
Description: BSK_SAg_MIG: BioMAP Diversity Plus: SAg Assay for Monokine induced gamma interferon (MIG) Biomarker Activity (AID 2283092). Conditions: primary human HUVEC with PBMC; actives raise or lower the signal. The essentials:
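Endothelial cells and PBMC were co-cultured, exposed to test chemicals, and sampled 24 h later. MIG was measured by ELISA, and responses were fitted in both directions relative to DMSO.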

Activity calls are given as the source filed them. The calls were made as follows: active = hit-call score of the fitted dose curve at least 0.9, where 1 is the maximum; inactive = score below 0.9.

For orientation: AC50 means the midpoint of the concentration-response curve, whichever way the signal moves.

Chain of E-selectin (Homo sapiens) (P16581 whole entry, looked up): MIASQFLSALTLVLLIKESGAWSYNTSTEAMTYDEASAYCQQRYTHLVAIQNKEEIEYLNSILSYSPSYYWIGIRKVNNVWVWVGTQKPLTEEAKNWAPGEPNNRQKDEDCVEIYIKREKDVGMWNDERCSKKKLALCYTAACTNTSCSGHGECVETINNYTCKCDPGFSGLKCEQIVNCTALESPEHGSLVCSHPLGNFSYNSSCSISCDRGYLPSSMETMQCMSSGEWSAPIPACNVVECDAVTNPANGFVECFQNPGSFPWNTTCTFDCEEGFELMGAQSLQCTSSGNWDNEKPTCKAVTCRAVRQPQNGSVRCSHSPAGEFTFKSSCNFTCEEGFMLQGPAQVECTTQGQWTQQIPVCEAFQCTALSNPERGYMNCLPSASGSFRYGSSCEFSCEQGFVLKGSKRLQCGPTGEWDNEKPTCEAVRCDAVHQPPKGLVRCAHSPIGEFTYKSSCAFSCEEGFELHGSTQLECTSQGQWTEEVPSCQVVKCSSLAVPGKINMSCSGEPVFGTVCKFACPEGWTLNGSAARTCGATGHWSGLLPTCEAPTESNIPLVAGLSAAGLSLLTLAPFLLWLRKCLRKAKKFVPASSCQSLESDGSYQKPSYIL

Consider `NC(=O)N(O)[C@@H]1C=C[C@H](Oc2cccc(Oc3ccc(F)cc3)c2)C1`, for which the outcome in [1] is “inactive”; in [2] it was “inactive”; in [3], “inactive”; with CD40, CD40 (gene 958) [4], “inactive”; in assay [5], “inactive”; in [6], “inactive”. Besides, the outcome in [8] is “inactive”; in [9] it was “inactive”; in [11], “inactive”; in assay [12], “inactive”; in assay [13] it was “inactive”; with CD40, CD40 (gene 958) [14], “inactive”. For the same molecule, the outcome with CD69, CD69 (gene 969) is “inactive”; in assay [15], “inactive”; in assay [16] it was “inactive”; in [17], “inactive”. Moreover, the AC50 in assay [7] was 3.97 µM (active); in assay [10], 8.49 µM (active); with CD38, CD38 (gene 952), 26.3 µM (active).

Turning to `CN1CCC[C@H]1c1cccnc1`, the outcome is “inactive” in assay [1]; “inactive” in assay [2]; “inactive” in assay [3]; “inactive” with CD40, CD40 (gene 958) [4]; “inactive” in assay [5]; “inactive” in assay [6]. Further, the result in [7], in assay [8], in assay [9], in assay [10], in assay [11] and in [12] was inactive. Further, the outcome is “inactive” in [13]; “inactive” with CD38, CD38 (gene 952); “inactive” with CD40, CD40 (gene 958) [14]; “inactive” with CD69, CD69 (gene 969); “inactive” in [15]; “inactive” in assay [16]. The outcome in [17] was inactive.

Turning to `CCc1ccc(CCOc2ccc(CC3SC(=O)NC3=O)cc2)nc1` (configuration not stated), the outcome in [1] is “inactive”; in [2], “inactive”; in assay [3] it was “inactive”; in the assay with CD40, CD40 (gene 958) [4], “inactive”; in assay [5], “inactive”; in assay [6], “inactive”. Besides, the result in [7], in assay [8], in assay [9], in [10], in [11] and in assay [12] was inactive. For the same molecule, the outcome in [13] was “inactive”; with CD38, CD38 (gene 952) it was “inactive”; with CD40, CD40 (gene 958) [14] it was “inactive”; with CD69, CD69 (gene 969) it was “inactive”; in assay [15], “inactive”; in [16], “inactive”. The outcome in assay [17] was inactive.
